Laboratory results taken from PubChem BioAssay (EPA / NIEHS).
Activity calls are given as the source filed them. The calls were made as follows: active = hit-call score of the fitted dose curve at least 0.9, where 1 is the maximum; inactive = score below 0.9.

Tests used:
[1] = CEETOX_H295R_OHPREG: CeeTox H295R High-throughput Steroidogenesis Assay for OH-Pregnenolone (OHPREG) (AID 2283434); conditions: actives raise or lower the signal
In short: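 Human adrenal H295R cells were prestimulated 48 h with 10 uM forskolin, then exposed 48 h to chemical in 0.1% DMSO. Medium 17alpha-hydroxypregnenolone was quantified by HPLC-MS/MS after MTBE extraction; bidirectional fitting versus DMSO baseline.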

[2] = CEETOX_H295R_CORTIC: CeeTox H295R High-throughput Steroidogenesis Assay for Corticosterone (CORTIC) (AID 2283437); conditions: actives raise or lower the signal;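 also: corticosterone secreted into medium quantified by mass spectrometry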
In short: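 H295R cells were prestimulated 48 h with 10 uM forskolin, then exposed 48 h to test chemical in 0.1% DMSO. Medium corticosterone was MTBE-extracted and quantified by HPLC-MS/MS; bidirectional fit versus DMSO baseline.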

[3] = CEETOX_H295R_DOC: CeeTox H295R High-throughput Steroidogenesis Assay for DOC (AID 2283439); conditions: actives raise or lower the signal
In short: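 H295R adrenal cells prestimulated 48 h with 10 uM forskolin, then exposed 48 h to test chemical (0.1% DMSO final). Medium 11-deoxycorticosterone extracted with MTBE, quantified by HPLC-MS/MS; bidirectional fit versus DMSO baseline; MTT viability in same wells.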

[4] = CEETOX_H295R_ESTRADIOL: CeeTox H295R High-throughput Steroidogenesis Assay for Estradiol (AID 2283440); conditions: actives raise or lower the signal;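 also: estradiol secreted into medium quantified by LC-MS/MS after dansyl derivatisation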
In short: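 H295R adrenocortical cells were prestimulated with 10 uM forskolin for 48 h, then exposed to test chemical in 0.1% DMSO for 48 h. Medium estradiol was extracted with MTBE, dansyl-derivatized and quantified by HPLC-MS/MS; bidirectional fit versus DMSO.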

[5] = CEETOX_H295R_ESTRONE: CeeTox H295R High-throughput Steroidogenesis Assay for Estrone (AID 2283441); conditions: actives raise or lower the signal;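 also: estrone secreted into medium measured by LC-MS/MS after dansyl derivatization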
In short: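 H295R cells; 48 h forskolin (10 uM) prestimulation; 48 h compound exposure, 0.1% DMSO final. Medium estrone: MTBE extraction, dansyl derivatization, HPLC-MS/MS. Bidirectional fit vs DMSO.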

[6] = CEETOX_H295R_PROG: CeeTox H295R High-throughput Steroidogenesis Assay for Progesterone (PROG) (AID 2283442); conditions: actives raise or lower the signal;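 as to AC50: human H295R adrenal cells primed with 10 µM forskolin before dosing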
In short: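 H295R human adrenal cells were prestimulated with 10 uM forskolin for 48 h, then exposed to test chemical (0.1% DMSO final) for 48 h. Medium progesterone was MTBE-extracted and quantified by HPLC-MS/MS, with bidirectional fitting against DMSO.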

[7] = read-out: Tumor necrosis factor receptor superfamily member 6 (Homo sapiens) (UniProt P25445); assay: LTEA_HepaRG_FAS: Life Technologies and Expression Analysis (LTEA) Assay for Fas cell surface death receptor (FAS) using HepaRG (AID 2283447); conditions: mRNA level, 48 h; actives raise or lower the signal
In short: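 Differentiated human HepaRG cells, pre-cultured 48 h, were exposed in duplicate for 48 h to 8-point half-log concentrations (top 100 uM, 0.5% DMSO) in serum-free induction medium; FAS mRNA measured by qRT-PCR, normalized to ACTB/GAPDH/POLR2A, bidirectional fit versus DMSO.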

[8] = read-out: Fatty acid synthase (Homo sapiens) (UniProt P49327); assay: LTEA_HepaRG_FASN: Life Technologies and Expression Analysis (LTEA) Assay for Fatty Acid Synthase (FASN) using HepaRG (AID 2283448); conditions: mRNA level, 48 h; actives raise or lower the signal
In short: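 Differentiated human HepaRG cells were exposed for 48 h in serum-free induction medium to eight half-log concentrations up to 100 uM in 0.5% DMSO, in duplicate. FASN mRNA was quantified by TaqMan qRT-PCR, normalized to ACTB/GAPDH/POLR2A, and fitted bidirectionally against DMSO.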

[9] = read-out: Cyclin D2 (CCND2), CCND2 (gene 894); assay: LTEA_HepaRG_CCND2: Life Technologies and Expression Analysis (LTEA) Assay for Cyclin D2 (CCND2) using HepaRG (AID 2283449); conditions: mRNA level, 48 h; actives raise or lower the signal;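 also: CCND2 transcript measured by TaqMan qRT-PCR and normalised to three housekeeping genes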
In short: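 Differentiated human HepaRG cells were exposed for 48 h in serum-free induction medium to eight half-log concentrations topping at 100 uM (0.5% DMSO vehicle). CCND2 mRNA was quantified by TaqMan qRT-PCR, normalised to ACTB, GAPDH and POLR2A, and fitted bidirectionally against DMSO.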

[10] = read-out: Cyclin Dependent Kinase Inhibitor 1A (CDKN1A), CDKN1A (gene 1026); assay: LTEA_HepaRG_CDKN1A: Life Technologies and Expression Analysis (LTEA) Assay for Cyclin Dependent Kinase Inhibitor 1A (CDKN1A) using HepaRG (AID 2283450); conditions: mRNA level, 48 h; actives raise or lower the signal
In short: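 Differentiated human HepaRG cells, pre-cultured 48 h, were exposed in duplicate for 48 h in serum-free induction medium to eight half-log concentrations up to 100 uM (0.5% DMSO). CDKN1A mRNA was measured by qRT-PCR, normalized to ACTB/GAPDH/POLR2A, bidirectionally fitted versus DMSO.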

[11] = read-out: flavin-containing dimethylaniline monooxygenases 3 (FMO3), FMO3 (gene 2328); assay: LTEA_HepaRG_FMO3: Life Technologies and Expression Analysis (LTEA) Assay for flavin-containing dimethylaniline monooxygenases 3 (FMO3) using HepaRG (AID 2283453); conditions: mRNA level, 48 h; actives raise or lower the signal;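 as to AC50: FMO3 transcript by TaqMan qRT-PCR normalized to ACTB GAPDH and POLR2A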
In short: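 HepaRG, 48 h exposure, 8-pt half-log series from 100 uM, 0.5% DMSO vehicle, duplicates; FMO3 transcript by Fluidigm TaqMan qRT-PCR, housekeeping-normalized; gain/loss fit vs DMSO.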

[12] = read-out: Cytochrome P450 (CYP1A1), CYP1A1 (gene 1543); assay: LTEA_HepaRG_CYP1A1: Life Technologies and Expression Analysis (LTEA) Assay for Cytochrome P450 (CYP1A1) using HepaRG (AID 2283454); conditions: mRNA level, 48 h; actives raise or lower the signal
In short: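 Differentiated HepaRG cells in serum-free induction medium were exposed in duplicate for 48 h to eight half-log concentrations up to 100 uM in 0.5% DMSO. CYP1A1 mRNA was quantified by TaqMan qRT-PCR, normalized to ACTB, GAPDH and POLR2A.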

[13] = read-out: CFLAR gene, CFLAR (gene 8837); assay: LTEA_HepaRG_CFLAR: Life Technologies and Expression Analysis (LTEA) Assay for CFLAR gene using HepaRG (AID 2283455); conditions: mRNA level, 48 h; actives raise or lower the signal
In short: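 HepaRG cells were plated for 48 h, switched to serum-free induction medium, then exposed in duplicate for 48 h to 8 concentrations (top 100 uM, half-log steps, 0.5% DMSO). CFLAR mRNA was measured by qRT-PCR, normalized to ACTB, GAPDH and POLR2A.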

[14] = read-out: growth arrest and DNA damage 45 (GADD45A), GADD45A (gene 1647); assay: LTEA_HepaRG_GADD45A: Life Technologies and Expression Analysis (LTEA) Assay for growth arrest and DNA damage 45 (GADD45A) using HepaRG (AID 2283458); conditions: mRNA level, 48 h; actives raise or lower the signal
In short: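 Differentiated HepaRG cells were exposed in duplicate for 48 h in serum-free induction medium to 8-point half-log concentrations up to 100 uM in 0.5% DMSO. GADD45A mRNA was measured by TaqMan qRT-PCR, normalized to ACTB, GAPDH and POLR2A, with bidirectional fitting versus DMSO.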

[15] = read-out: Forkhead box O3 (FOXO3), FOXO3 (gene 2309); assay: LTEA_HepaRG_FOXO3: Life Technologies and Expression Analysis (LTEA) Assay for Forkhead box O3 (FOXO3) using HepaRG (AID 2283459); conditions: mRNA level, 48 h; actives raise or lower the signal
In short: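 Differentiated human HepaRG cells in serum-free induction medium were exposed in duplicate for 48 h to eight half-log concentrations up to 100 uM in 0.5% DMSO. FOXO3 mRNA was quantified by qRT-PCR, normalized to ACTB, GAPDH and POLR2A, with bidirectional fitting versus DMSO.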

[16] = read-out: Cyclin D1 (CCND1), CCND1 (gene 595); assay: LTEA_HepaRG_CCND1: Life Technologies and Expression Analysis (LTEA) Assay for Cyclin D1 (CCND1) using HepaRG (AID 2283451); conditions: mRNA level, 48 h; actives raise or lower the signal
In short: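 Differentiated human HepaRG cells in serum-free induction medium were exposed 48 h to eight half-log concentrations up to 100 uM in 0.5% DMSO; mRNA quantified by TaqMan qRT-PCR, normalized to ACTB, GAPDH, POLR2A, fitted bidirectionally versus DMSO.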

[17] = read-out: catalase (CAT), CAT (gene 847); assay: LTEA_HepaRG_CAT: Life Technologies and Expression Analysis (LTEA) Assay for catalase (CAT) using HepaRG (AID 2283452); conditions: mRNA level, 48 h; actives raise or lower the signal
In short: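 Differentiated HepaRG cells in serum-free induction medium were dosed 48 h in duplicate, eight half-log concentrations from 100 uM in 0.5% DMSO. Transcript measured by TaqMan qRT-PCR, normalised to ACTB/GAPDH/POLR2A, fitted bidirectionally against DMSO.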

[18] = CEETOX_H295R_ANDR: CeeTox H295R High-throughput Steroidogenesis Assay for Androstenedione (ANDR) (AID 2283436); conditions: actives raise or lower the signal
In short: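 H295R human adrenal cells (passages ≤10) were exposed to test chemicals for 48 h; androstenedione in medium was MTBE-extracted and quantified by HPLC-MS/MS against a 7-point standard curve. Bidirectional fitting used DMSO as baseline.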

[19] = CEETOX_H295R_TESTO: CeeTox H295R High-throughput Steroidogenesis Assay for Testosterone (TESTO) (AID 2283457); conditions: actives raise or lower the signal
In short: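 H295R human adrenal cells in DMEM/F12 with ITS+ and Nu-Serum, exposed to chemicals for 48 h. Testosterone in medium measured by MTBE extraction, reverse-phase HPLC-MS/MS; bidirectional fit versus DMSO baseline. MTT viability checked in same wells.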

Measured: AC50

Sequence of Fatty acid synthase (Homo sapiens) (P49327 whole entry, looked up): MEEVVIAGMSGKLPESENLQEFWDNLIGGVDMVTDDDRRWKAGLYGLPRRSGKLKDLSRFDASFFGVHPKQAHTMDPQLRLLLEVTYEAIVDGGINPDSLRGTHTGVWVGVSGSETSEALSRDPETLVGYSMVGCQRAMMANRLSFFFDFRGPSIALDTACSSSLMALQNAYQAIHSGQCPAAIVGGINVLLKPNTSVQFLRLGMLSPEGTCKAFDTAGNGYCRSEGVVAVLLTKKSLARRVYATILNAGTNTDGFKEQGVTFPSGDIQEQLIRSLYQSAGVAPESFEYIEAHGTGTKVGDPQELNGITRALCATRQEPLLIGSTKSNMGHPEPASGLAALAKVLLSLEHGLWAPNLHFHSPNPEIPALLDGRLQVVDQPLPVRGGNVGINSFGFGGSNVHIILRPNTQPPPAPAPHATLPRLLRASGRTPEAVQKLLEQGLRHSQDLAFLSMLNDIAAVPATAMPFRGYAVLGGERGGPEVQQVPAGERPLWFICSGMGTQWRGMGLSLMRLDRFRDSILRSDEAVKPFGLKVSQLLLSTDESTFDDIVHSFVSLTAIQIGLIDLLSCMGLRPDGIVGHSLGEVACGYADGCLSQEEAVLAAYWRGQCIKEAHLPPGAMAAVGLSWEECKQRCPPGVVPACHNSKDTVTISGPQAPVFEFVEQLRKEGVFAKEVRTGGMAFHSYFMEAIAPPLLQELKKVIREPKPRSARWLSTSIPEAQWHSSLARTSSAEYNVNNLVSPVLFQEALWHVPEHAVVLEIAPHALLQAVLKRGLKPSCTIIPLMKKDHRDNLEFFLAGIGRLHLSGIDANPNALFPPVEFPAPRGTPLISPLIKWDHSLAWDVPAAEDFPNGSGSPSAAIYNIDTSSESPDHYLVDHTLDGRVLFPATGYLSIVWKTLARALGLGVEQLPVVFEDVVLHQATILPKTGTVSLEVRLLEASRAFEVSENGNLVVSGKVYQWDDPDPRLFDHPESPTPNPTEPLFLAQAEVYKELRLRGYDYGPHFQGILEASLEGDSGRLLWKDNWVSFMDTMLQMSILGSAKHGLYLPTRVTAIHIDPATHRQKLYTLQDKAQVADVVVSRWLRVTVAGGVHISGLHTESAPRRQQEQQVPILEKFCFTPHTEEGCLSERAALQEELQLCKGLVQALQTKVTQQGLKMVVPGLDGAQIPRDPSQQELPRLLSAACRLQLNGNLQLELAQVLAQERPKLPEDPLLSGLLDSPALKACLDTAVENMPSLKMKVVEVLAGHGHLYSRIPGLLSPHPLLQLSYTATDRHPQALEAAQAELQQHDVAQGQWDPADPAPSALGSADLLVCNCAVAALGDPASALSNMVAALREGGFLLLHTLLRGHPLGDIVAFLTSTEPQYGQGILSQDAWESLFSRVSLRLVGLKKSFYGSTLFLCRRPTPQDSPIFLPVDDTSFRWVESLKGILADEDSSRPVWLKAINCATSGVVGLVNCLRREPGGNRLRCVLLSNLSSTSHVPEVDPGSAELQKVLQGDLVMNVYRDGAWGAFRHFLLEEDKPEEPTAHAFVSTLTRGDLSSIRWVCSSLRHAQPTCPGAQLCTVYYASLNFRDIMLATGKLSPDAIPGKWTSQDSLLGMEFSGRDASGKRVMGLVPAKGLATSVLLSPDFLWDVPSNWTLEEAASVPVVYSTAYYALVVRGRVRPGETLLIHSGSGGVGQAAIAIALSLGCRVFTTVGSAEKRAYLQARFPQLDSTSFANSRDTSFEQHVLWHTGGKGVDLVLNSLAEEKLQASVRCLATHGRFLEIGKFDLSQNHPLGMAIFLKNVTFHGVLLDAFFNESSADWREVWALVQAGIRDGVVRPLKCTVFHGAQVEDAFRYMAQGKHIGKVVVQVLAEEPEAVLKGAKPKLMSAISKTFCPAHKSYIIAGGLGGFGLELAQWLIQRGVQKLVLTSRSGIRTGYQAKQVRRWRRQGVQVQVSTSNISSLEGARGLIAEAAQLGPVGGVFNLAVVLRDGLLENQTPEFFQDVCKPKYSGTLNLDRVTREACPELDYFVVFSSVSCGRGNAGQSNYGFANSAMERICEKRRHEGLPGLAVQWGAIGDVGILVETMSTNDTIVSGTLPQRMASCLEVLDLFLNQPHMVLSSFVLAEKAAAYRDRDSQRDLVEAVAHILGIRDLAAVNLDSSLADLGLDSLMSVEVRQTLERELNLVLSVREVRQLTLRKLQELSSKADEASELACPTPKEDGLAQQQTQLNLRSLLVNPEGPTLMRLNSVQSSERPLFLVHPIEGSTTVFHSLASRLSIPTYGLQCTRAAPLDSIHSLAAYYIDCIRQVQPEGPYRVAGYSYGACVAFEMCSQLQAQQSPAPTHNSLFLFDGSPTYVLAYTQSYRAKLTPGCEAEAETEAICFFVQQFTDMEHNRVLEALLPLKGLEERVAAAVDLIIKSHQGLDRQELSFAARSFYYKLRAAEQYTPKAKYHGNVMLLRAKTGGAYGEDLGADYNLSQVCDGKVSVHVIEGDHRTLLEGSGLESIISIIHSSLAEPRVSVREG

CNC(=O)Oc1ccccc1OC(C)C
not listed: [16] | [17] | [18] | [19]
inactive: all other assays above

CC(C)(C)C(O)/C(=C\c1ccc(Cl)cc1Cl)n1cncn1 (configuration not stated)
active: [8] 80.6 µM | [10] 27.5 µM | [11] 33.8 µM | [12] 9.3 µM | [13] 76.6 µM | [15] 82.3 µM
not listed: [16] | [17] | [18] | [19]
inactive: all other assays above

CCc1ccc(C(=O)NN(C(=O)c2cc(C)cc(C)c2)C(C)(C)C)cc1
active: [11] 81.9 µM
not listed: [17] | [18] | [19]
inactive: all other assays above

CC(C)N(C(=O)COc1nnc(C(F)(F)F)s1)c1ccc(F)cc1
active: [11] 40.7 µM | [12] 50 µM
not listed: [16] | [17] | [18] | [19]
inactive: all other assays above

O=C(NC(=O)c1c(F)cccc1F)Nc1ccc(OC(F)(F)C(F)OC(F)(F)F)c(Cl)c1 (configuration not stated)
active: [8] 8.63 µM | [12] 21.2 µM
not listed: [16] | [17] | [18] | [19]
inactive: all other assays above

COP(=S)(OC)Oc1ccc(SC)c(C)c1
active: [12] 28.8 µM
not listed: [8] | [16] | [17] | [18] | [19]
inactive: all other assays above

CCC(C)Nc1c([N+](=O)[O-])cc(C(C)(C)C)cc1[N+](=O)[O-] (configuration not stated)
active: [1] 74.5 µM | [3] 87.1 µM | [6] 88.3 µM | [12] 12.9 µM
not listed: [16] | [18] | [19]
inactive: all other assays above

CNC(=O)/C=C(\C)OP(=O)(OC)OC
not listed: [16] | [17] | [18] | [19]
inactive: all other assays above

C[C@H]1[C@H](c2ccc(Cl)cc2)SC(=O)N1C(=O)NC1CCCCC1
active: [7] 90.5 µM | [10] 71.6 µM | [11] 75 µM | [12] 14.9 µM | [14] 75.8 µM
not listed: [9] | [16] | [17]
inactive: all other assays above
